Measurements from PubChem BioAssay (NCI).
About 83,000 compounds went through this panel and 20% of them were active in at least one assay; those are over-represented in the sample as a whole.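 48-hour exposure, single concentration, 96-well plates; percent growth endpoint where 0 means no net growth. Active: below 10.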 A number with no mark means an inactive call. Activity calls are given as the source filed them.

Experiments:
Assay in all cases: NCI-60 one-dose screen, 48 h (100 = growth as untreated, 0 = no growth, -100 = all killed)
Conditions in all cases: 10 µM unless noted
[1] = test system: NCI-H23 lung
[2] = test system: NCI-H322M lung
[3] = test system: NCI-H460 lung
[4] = test system: HOP-92 NSCLC
[5] = test system: NCI-H522 lung
[6] = test system: A549/ATCC NSCLC
[7] = test system: 786-0 renal
[8] = test system: COLO 205 colon
[9] = test system: HOP-62 NSCLC

Compound | growth [1] | growth [2] | growth [3] | growth [4] | growth [5] | growth [6] | growth [7] | growth [8] | growth [9]
CCc1c(C(=O)Nc2ccc3ccccc3c2)[nH]c(C)c1C(C)=O | 85.8% | 98.9% | 101% | 92.3% | 68.7% | 89.6% | 104% | 111% | –
N=C(N)c1ccc(-c2ccc(-c3ccc(Cl)cc3)o2)nc1 | -81.9% (active) | -94.5% (active) | -91.6% (active) | -87.7% (active) | -78.9% (active) | -82.8% (active) | -85.1% (active) | -87.5% (active) | –
Cc1cc2c(C(C)C)c(O)c(O)c(C=NCCCCC(=O)O)c2c(O)c1-c1c(C)cc2c(C(C)C)c(O)c(O)c(C=NCCCCC(=O)O)c2c1O | 33.8% | 46% | 23.8% | 22.6% | 23.4% | 49.1% | 49.1% | 41.1% | 50%
O=S(=O)(NCCCNc1nccc(-c2c(-c3ccccc3)nc3sccn23)n1)c1ccc(F)cc1 | 38% | 68.3% | – | 86.9% | 38.4% | – | 44.8% | 17.9% | –
